Data as given in the supplement of paper PMC11732987, “Enantioselective OTUD7B fragment discovery through chemoproteomics screening and high-throughput optimisation” (Communications Chemistry, 2025).

Experiments:
Test in all cases: log2 ratio of Biotin-Ahx-Ub-VS probe labelling (fragment/DMSO); higher = less target engagement (more negative = stronger competition), active = hit call of the paper (q ≤ 0.05, log2 ratio ≤ -1)
Conditions in all cases: compound concentration: 200 uM; treatment time: 3 h
USP34 = USP34 (UniProt Q70CQ2)
How it was run: (§1)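 Each value is an average log2 ratio of fragment to vehicle, tested by unpaired t-test. The underlying Spectronaut label-free quantities were global-median-normalised, and only proteins with ≥2 unique peptides were included. Triplicate HEK293T lysate samples (495 µg) were exposed to fragment at 200 µM or vehicle for 3 h, then to Biotin-Ahx-Ub-VS at 0.5 µM final for 1 h, before NeutrAvidin enrichment of labelled DUBs, LysC and trypsin digestion, and diaPASEF LC-MS/MS.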

USP36 = molecular target: T1, USP36 (UniProt Q9P275)
T1 sequence (whole entry): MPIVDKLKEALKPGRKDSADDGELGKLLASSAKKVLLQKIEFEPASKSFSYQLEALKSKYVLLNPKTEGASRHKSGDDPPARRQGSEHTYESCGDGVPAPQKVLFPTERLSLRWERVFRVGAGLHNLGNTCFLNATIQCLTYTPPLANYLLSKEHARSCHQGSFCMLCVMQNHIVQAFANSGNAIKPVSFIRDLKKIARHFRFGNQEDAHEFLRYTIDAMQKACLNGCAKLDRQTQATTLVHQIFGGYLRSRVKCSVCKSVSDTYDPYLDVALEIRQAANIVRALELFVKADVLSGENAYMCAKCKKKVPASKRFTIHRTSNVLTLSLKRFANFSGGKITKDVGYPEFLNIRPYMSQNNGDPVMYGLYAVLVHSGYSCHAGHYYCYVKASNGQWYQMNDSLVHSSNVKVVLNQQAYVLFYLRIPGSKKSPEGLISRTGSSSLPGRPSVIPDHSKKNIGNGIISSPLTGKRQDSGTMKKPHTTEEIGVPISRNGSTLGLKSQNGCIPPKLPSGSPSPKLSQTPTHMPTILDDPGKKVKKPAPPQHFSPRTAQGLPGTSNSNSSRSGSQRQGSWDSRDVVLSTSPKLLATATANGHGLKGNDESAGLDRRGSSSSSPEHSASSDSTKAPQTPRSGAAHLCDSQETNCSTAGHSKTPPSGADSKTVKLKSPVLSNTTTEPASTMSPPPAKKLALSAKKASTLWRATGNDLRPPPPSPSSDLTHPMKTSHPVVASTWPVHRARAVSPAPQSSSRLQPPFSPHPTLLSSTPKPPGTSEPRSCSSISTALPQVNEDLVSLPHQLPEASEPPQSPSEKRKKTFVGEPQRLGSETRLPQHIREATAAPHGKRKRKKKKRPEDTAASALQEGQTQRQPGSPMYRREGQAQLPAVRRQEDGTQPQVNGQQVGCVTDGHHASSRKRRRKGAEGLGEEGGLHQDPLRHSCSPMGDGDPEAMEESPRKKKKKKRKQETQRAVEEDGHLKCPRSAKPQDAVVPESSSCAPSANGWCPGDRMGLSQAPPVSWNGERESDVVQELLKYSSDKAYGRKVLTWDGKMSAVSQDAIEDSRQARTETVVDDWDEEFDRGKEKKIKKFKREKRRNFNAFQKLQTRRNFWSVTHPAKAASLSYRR
How it was run: as §1

USP38 = molecular target: T2, USP38 (UniProt Q8NB14)
T2 sequence (whole entry): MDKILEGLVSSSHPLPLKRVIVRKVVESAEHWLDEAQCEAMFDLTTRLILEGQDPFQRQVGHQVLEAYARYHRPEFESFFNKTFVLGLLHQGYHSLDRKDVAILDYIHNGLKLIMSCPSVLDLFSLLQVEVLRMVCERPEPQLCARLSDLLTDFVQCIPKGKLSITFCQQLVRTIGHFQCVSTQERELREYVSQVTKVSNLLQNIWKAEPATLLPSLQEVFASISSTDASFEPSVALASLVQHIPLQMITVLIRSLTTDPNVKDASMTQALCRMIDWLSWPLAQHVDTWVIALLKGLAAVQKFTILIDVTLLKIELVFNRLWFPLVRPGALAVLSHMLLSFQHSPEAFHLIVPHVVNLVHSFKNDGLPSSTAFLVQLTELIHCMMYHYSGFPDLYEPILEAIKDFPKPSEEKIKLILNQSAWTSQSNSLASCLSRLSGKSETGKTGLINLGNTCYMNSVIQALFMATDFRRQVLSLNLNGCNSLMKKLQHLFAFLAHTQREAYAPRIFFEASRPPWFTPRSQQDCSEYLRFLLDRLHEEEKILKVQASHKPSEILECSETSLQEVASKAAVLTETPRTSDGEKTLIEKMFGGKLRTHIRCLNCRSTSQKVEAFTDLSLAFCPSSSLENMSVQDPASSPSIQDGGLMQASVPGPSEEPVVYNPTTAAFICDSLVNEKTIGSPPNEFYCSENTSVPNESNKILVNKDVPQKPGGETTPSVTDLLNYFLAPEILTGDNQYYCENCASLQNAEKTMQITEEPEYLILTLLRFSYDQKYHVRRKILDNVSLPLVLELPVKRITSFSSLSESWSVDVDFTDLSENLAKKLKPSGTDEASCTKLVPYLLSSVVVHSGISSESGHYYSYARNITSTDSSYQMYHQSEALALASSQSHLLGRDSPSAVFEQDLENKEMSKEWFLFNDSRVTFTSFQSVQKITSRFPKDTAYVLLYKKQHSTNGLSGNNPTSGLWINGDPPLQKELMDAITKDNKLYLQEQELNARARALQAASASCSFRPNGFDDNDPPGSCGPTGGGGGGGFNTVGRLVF
How it was run: as §1

USP39 = molecular target: T3, USP39 (UniProt Q53GS9)
T3 sequence (whole entry): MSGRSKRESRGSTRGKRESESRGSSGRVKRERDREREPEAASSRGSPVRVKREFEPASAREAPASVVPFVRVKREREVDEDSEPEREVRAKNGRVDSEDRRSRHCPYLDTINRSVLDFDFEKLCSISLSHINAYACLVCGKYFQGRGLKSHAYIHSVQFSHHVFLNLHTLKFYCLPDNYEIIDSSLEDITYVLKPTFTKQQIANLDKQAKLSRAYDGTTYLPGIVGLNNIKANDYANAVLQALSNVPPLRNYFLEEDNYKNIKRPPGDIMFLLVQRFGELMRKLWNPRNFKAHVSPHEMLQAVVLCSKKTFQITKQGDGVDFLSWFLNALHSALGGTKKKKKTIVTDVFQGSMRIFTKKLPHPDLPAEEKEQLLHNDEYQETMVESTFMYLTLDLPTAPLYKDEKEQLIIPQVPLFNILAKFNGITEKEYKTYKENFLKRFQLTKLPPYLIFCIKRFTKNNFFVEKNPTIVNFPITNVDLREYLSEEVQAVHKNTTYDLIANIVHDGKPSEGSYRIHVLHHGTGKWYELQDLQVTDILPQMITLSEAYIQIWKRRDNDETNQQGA
How it was run: as §1

USP4 = molecular target: T4, USP4 (UniProt Q13107)
T4 sequence (whole entry): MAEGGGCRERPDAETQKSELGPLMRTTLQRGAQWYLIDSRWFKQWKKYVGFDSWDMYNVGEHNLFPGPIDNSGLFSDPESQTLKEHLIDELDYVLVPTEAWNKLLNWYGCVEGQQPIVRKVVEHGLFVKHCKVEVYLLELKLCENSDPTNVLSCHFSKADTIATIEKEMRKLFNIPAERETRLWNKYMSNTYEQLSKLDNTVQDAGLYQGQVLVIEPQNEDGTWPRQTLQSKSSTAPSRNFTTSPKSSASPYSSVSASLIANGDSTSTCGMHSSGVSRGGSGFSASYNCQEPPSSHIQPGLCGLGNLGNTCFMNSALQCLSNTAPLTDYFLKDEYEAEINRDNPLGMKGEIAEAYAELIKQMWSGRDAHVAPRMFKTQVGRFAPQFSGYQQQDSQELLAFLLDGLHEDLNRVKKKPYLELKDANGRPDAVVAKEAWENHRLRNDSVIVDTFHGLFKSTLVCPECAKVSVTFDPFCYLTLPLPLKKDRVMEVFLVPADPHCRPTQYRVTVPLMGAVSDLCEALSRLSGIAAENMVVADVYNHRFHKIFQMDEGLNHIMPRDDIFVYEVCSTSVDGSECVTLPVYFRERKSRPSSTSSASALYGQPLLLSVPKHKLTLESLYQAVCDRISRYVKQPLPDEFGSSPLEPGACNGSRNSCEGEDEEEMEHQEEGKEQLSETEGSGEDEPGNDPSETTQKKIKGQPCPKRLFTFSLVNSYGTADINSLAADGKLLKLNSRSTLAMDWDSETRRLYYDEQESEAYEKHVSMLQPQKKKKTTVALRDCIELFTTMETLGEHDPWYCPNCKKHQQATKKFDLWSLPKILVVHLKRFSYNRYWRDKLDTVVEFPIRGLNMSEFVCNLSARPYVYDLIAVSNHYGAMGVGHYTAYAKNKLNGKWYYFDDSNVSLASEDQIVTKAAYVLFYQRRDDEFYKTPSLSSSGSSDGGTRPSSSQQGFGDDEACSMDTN
How it was run: as §1

Measured: log2 ratio of Biotin-Ahx-Ub-VS probe labelling

USP34, sequence (Q70CQ2 whole entry, the tested form may be a part): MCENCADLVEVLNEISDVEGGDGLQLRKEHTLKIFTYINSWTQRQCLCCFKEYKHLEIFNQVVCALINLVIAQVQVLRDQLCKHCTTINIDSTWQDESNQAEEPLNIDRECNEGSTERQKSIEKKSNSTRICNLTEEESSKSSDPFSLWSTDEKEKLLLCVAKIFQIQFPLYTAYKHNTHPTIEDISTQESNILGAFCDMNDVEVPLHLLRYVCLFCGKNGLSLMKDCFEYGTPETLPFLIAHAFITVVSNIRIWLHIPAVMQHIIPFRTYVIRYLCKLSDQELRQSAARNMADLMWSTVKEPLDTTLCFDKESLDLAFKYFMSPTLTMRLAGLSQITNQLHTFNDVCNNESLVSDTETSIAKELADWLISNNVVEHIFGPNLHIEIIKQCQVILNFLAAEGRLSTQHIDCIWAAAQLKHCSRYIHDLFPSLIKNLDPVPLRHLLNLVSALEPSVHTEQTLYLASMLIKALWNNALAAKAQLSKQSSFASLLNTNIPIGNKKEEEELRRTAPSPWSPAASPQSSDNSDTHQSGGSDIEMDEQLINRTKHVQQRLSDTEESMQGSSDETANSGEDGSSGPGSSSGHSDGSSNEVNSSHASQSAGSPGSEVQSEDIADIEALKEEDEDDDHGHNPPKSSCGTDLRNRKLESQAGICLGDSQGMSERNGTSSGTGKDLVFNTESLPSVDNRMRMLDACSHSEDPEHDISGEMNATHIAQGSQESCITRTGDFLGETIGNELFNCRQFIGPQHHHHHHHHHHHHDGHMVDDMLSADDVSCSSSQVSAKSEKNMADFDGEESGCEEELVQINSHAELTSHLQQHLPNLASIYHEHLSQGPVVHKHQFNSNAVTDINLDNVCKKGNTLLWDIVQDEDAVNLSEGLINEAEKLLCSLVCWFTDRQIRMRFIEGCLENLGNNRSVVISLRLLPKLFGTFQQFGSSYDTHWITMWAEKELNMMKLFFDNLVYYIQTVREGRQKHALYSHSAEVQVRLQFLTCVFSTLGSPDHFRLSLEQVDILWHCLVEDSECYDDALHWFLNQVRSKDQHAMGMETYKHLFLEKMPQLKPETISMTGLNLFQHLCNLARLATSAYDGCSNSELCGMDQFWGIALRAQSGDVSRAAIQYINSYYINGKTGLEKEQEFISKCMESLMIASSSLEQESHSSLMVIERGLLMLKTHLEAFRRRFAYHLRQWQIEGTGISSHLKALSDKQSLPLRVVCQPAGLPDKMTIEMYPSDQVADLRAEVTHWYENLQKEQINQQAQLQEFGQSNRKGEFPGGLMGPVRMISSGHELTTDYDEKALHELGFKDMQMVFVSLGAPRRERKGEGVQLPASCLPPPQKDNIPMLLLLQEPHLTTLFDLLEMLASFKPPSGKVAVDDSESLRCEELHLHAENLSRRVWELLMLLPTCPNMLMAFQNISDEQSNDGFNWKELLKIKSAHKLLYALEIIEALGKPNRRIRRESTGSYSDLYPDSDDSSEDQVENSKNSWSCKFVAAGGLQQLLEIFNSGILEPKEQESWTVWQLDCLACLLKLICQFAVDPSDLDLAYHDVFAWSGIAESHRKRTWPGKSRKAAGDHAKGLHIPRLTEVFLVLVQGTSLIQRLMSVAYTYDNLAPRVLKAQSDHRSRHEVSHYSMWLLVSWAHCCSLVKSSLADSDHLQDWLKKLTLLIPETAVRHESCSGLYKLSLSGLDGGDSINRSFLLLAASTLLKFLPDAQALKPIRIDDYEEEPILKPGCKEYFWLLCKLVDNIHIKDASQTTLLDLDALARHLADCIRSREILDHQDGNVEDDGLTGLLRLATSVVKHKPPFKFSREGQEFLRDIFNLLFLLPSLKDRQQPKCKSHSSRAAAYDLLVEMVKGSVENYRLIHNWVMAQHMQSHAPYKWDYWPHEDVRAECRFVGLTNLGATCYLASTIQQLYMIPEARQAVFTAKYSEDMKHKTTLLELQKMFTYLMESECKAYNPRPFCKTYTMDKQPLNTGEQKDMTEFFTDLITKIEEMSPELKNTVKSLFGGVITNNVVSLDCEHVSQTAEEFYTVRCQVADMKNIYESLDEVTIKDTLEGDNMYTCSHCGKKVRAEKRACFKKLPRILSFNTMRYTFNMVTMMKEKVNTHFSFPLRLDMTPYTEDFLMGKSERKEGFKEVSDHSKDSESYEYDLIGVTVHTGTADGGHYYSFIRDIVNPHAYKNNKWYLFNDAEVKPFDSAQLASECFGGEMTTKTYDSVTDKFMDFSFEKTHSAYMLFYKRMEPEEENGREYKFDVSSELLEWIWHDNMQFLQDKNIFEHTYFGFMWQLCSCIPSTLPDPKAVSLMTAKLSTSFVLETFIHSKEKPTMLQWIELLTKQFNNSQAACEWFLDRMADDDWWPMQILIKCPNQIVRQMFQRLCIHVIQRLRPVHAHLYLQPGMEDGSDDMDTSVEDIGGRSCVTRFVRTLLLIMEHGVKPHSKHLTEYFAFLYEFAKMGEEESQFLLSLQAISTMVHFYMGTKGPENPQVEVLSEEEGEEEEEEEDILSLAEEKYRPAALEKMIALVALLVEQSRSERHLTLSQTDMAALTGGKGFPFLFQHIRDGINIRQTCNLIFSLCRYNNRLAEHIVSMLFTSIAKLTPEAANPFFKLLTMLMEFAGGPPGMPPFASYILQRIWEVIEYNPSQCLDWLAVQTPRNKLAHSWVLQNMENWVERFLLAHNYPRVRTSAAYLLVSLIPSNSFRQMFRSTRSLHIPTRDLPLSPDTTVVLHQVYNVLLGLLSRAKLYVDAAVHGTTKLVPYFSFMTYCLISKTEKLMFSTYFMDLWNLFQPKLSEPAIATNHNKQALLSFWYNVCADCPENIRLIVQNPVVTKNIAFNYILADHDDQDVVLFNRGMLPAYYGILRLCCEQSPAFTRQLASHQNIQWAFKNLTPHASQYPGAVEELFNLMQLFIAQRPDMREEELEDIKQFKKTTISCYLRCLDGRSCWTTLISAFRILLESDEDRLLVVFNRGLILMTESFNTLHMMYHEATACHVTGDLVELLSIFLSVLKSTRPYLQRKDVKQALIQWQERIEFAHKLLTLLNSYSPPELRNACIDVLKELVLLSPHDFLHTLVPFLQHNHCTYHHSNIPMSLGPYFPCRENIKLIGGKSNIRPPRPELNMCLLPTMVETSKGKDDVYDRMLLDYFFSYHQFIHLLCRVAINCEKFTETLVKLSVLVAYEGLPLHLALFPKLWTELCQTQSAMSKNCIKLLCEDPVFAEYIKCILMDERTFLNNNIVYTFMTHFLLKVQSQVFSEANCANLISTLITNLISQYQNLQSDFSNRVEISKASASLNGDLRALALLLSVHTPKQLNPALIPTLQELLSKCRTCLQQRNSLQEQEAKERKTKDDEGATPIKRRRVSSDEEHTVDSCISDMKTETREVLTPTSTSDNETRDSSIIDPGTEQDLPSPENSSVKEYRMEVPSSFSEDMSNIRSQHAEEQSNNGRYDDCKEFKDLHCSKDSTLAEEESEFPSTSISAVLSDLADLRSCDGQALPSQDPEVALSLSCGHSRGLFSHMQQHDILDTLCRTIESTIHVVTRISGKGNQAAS

O=C(CCl)Nc1ccc(Cl)c(F)c1
inactive: USP34 -0.317 | USP36 -0.136 | USP38 -0.0529 | USP39 4.5e-05 | USP4 -0.159
